Inconclusive results are not listed. Activity calls are given as the source filed them. How the source made its calls: active means hit-call score of the fitted dose curve at least 0.9, where 1 is the maximum; inconclusive means response in the unintended direction; inactive means score below 0.9.
Tests used:
[1] = biological target: human Dopamine Receptor D4.4 (DRD4.4), DRD4 (gene 1815) (UniProt P21917); assay: NVS_GPCR_hDRD4.4: NovaScreen (NVS) G Protein-Coupled Receptor Assay for human Dopamine Receptor D4.4 (DRD4.4) (AID 2283264)
How it was run: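 Filter-binding assay with a tritiated or iodinated ligand, cell-free receptor prepared from CHO, 1 hour. Loss of bound radioactivity versus DMSO; single 25 uM duplicate screen, then concentration-response for actives.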

[2] = biological target: human Dopamine Receptor D2 (DRD2), DRD2 (gene 1813) (UniProt P14416); assay: NVS_GPCR_hDRD2s: NovaScreen (NVS) G Protein-Coupled Receptor Assay for human Dopamine Receptor D2 (DRD2) (AID 2283266)
How it was run: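 Test compound (25 uM, duplicate in the primary screen; concentration series at follow-up) competed with radioligand for human DRD2 in CHO-derived membrane protein. Filter-based scintillation counting was done 1.5 hours after dosing, with loss of signal analysed against DMSO.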

[3] = biological target: human Histamine 1 Receptor (H1), HRH1 (gene 3269) (UniProt P35367); assay: NVS_GPCR_hH1: NovaScreen (NVS) G Protein-Coupled Receptor Assay for human Histamine 1 Receptor (H1) (AID 2283268)
How it was run: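 Filter-based scintillation detection of radioligand binding to human H1, 1 h incubation; chemicals screened in duplicate at 25 uM, then concentration-response; signal loss relative to DMSO taken as activity.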

[4] = biological target: D(1A) dopamine receptor (Homo sapiens) (UniProt P21728); assay: NVS_GPCR_hDRD1: NovaScreen (NVS) G Protein-Coupled Receptor Assay for human Dopamine Receptor D1 (DRD1) (AID 2283269)
How it was run: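 HEK293-derived receptor preparation; radioligand competitive displacement; 1 h; filtration + scintillation counting. DMSO = negative control/baseline. Primary: 25 uM, duplicate; secondary: concentration–response for actives.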

[5] = biological target: human Leukotriene B4 Receptor 1 (LTB4-BLT1), LTB4R (gene 1241) (UniProt Q15722); assay: NVS_GPCR_hLTB4_BLT1: NovaScreen (NVS) G Protein-Coupled Receptor Assay for human Leukotriene B4 Receptor 1 (LTB4-BLT1) (AID 2283271)
How it was run: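 Cell-free human neutrophil receptor preparation, 1 h exposure, radioligand binding read by filter scintillation counting. Single 25 uM duplicate screen, then concentration series topping at 50 uM; binding loss scored against DMSO baseline.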

[6] = biological target: human Neurokinin, NK2 Receptor, TACR2 (gene 6865) (UniProt P21452); assay: NVS_GPCR_hNK2: NovaScreen (NVS) G Protein-Coupled Receptor Assay for human Neurokinin, NK2 Receptor (AID 2283278);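 further: actives reduce bound radioligand signal relative to DMSO baseline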
How it was run: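 Filter-based scintillation counting measured radioligand bound to receptor extracted from CHO cells, 4 hours after compound addition. Chemicals screened first at 25 uM in duplicate, with actives retested in concentration series relative to DMSO.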

[7] = biological target: human Opioid Receptor Delta 1 (Opiate D1), OPRD1 (gene 4985) (UniProt P41143); assay: NVS_GPCR_hOpiate_D1: NovaScreen (NVS) G Protein-Coupled Receptor Assay for human Opioid Receptor Delta 1 (Opiate D1) (AID 2283280)
How it was run: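 Membrane preparations from CHO cells bearing the human receptor were incubated 1 h with test chemical, and bound radioligand was counted after filtration. Actives from 25 uM duplicate screening were retested in concentration-response.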

[8] = biological target: Muscarinic acetylcholine receptor M2 (Homo sapiens) (UniProt P08172); assay: NVS_GPCR_hM2: NovaScreen (NVS) G Protein-Coupled Receptor Assay for human Muscarinic, M2 Receptor (AID 2283273)
How it was run: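 Filter-based radiodetection read bound radioligand 1 h after dosing CHO-derived membrane protein. Single-concentration duplicates (25 uM) first, then concentration-response for actives; signal loss versus DMSO scored.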

[9] = biological target: Muscarinic acetylcholine receptor M1 (Homo sapiens) (UniProt P11229); assay: NVS_GPCR_hM1: NovaScreen (NVS) G Protein-Coupled Receptor Assay for human Muscarinic, M1 Receptor (AID 2283270)
How it was run: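 Actives from a duplicate 25 uM single-point screen were retested in concentration series. Binding measured as displacement of a radioligand from CHO-derived receptor preparation, 1 h incubation, filtration and scintillation counting, analysed as signal loss against DMSO.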

[10] = biological target: Muscarinic acetylcholine receptor M3 (Homo sapiens) (UniProt P20309); assay: NVS_GPCR_hM3: NovaScreen (NVS) G Protein-Coupled Receptor Assay for human Muscarinic, M3 Receptor (AID 2283272)
How it was run: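 Radioligand displacement binding on human M3 receptor in CHO-derived membranes, 1 h incubation, filter-based scintillation counting. Primary screen in duplicate at 25 uM; actives followed up in concentration series; loss of signal versus DMSO.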

[11] = biological target: Muscarinic acetylcholine receptor M5 (Homo sapiens) (UniProt P08912); assay: NVS_GPCR_hM5: NovaScreen (NVS) G Protein-Coupled Receptor Assay for human Muscarinic, M5 Receptor (AID 2283275)
How it was run: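 Chemicals passing a primary duplicate screen at 25 uM were run as singleton concentration series, maximum 50 uM. Displacement of a specific radioligand from CHO-extracted receptor was read by filter scintillation after 1 h, relative to DMSO.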

[12] = biological target: human Purinergic Receptor P2Y, P2RY1 (gene 5028) (UniProt P47900); assay: NVS_GPCR_hPY2: NovaScreen (NVS) G Protein-Coupled Receptor Assay for human Purinergic Receptor P2Y (AID 2283281)
How it was run: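 Filtration scintillation readout of radioligand displacement on U937 extract, measured 1 h post-dosing. Single 25 uM duplicate screen, then singleton concentration series to 50 uM for chemicals passing threshold; DMSO as baseline.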

[13] = biological target: human Thromboxane A2 Receptor (TXA2), TBXA2R (gene 6915) (UniProt P21731); assay: NVS_GPCR_hTXA2: NovaScreen (NVS) G Protein-Coupled Receptor Assay for human Thromboxane A2 Receptor (TXA2) (AID 2283282);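 further: actives reduce bound radioligand signal relative to DMSO baseline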
How it was run: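 Cell-free radioligand binding on membrane protein from human platelets; radioligand displacement read by filter-based scintillation counting after 1 h. Primary screen in duplicate at 25 uM, actives then run in concentration series; loss of signal versus DMSO.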

[14] = biological target: human Orphanin, Opioid Related Nociceptin Receptor 1 (ORL1), OPRL1 (gene 4987) (UniProt P41146); assay: NVS_GPCR_hORL1: NovaScreen (NVS) G Protein-Coupled Receptor Assay for human Orphanin, Opioid Related Nociceptin Receptor 1 (ORL1) (AID 2283283)
How it was run: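 Cell-free binding using HEK293-derived receptor protein: radioligand displacement measured by filter scintillation 1 hour after dosing. Primary testing at 25 uM in duplicate, followed by singleton concentration series up to 50 uM; DMSO served as negative control.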

[15] = biological target: Neuropeptide Y receptor type 2 (Homo sapiens) (UniProt P49146); assay: NVS_GPCR_hNPY2: NovaScreen (NVS) G Protein-Coupled Receptor Assay for human Neuropeptide Receptor Y2 (NPY2) (AID 2283277)
How it was run: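 Chemicals were first tested in duplicate at 25 uM, then actives in singleton concentration series to 50 uM. Tracer binding to SK-N-MC-derived protein measured cell-free after 1 h via filter scintillation; signal loss relative to DMSO.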

Measured: AC50

Sequence of D(1A) dopamine receptor (Homo sapiens) (P21728 whole entry, looked up): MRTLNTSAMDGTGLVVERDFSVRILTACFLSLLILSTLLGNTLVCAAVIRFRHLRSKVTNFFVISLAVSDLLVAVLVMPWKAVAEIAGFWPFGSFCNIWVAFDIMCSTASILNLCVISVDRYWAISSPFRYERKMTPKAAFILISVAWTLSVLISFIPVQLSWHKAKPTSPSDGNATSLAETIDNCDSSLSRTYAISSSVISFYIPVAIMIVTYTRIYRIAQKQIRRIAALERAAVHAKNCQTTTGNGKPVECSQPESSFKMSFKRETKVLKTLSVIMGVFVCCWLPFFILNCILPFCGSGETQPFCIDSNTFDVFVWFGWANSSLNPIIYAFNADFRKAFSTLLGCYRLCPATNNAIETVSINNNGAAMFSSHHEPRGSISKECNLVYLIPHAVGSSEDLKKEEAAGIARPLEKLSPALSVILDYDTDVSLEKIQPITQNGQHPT
Sequence of human Opioid Receptor Delta 1 (Opiate D1), OPRD1 (gene 4985) (P41143 whole entry, looked up): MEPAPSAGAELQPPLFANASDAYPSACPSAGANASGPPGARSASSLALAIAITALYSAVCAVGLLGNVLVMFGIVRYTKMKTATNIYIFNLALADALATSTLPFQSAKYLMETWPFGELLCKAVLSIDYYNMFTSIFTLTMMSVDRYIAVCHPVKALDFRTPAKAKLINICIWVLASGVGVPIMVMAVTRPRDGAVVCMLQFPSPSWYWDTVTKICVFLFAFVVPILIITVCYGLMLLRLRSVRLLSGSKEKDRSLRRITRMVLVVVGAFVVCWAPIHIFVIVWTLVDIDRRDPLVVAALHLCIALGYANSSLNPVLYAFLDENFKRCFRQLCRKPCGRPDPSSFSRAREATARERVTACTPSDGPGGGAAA
Sequence of human Dopamine Receptor D4.4 (DRD4.4), DRD4 (gene 1815) (P21917 whole entry, looked up): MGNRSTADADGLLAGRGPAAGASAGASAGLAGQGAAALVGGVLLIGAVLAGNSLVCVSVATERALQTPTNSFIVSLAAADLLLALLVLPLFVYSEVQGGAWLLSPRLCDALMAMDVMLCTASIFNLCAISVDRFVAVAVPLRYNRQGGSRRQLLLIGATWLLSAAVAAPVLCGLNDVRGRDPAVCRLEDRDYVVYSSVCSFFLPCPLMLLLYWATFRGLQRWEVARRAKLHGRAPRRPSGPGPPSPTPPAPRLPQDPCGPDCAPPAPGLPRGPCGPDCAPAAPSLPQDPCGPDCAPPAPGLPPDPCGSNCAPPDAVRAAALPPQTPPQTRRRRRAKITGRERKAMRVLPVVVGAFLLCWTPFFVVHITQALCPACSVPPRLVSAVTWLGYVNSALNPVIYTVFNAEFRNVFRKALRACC
Sequence of Muscarinic acetylcholine receptor M2 (Homo sapiens) (P08172 whole entry, looked up): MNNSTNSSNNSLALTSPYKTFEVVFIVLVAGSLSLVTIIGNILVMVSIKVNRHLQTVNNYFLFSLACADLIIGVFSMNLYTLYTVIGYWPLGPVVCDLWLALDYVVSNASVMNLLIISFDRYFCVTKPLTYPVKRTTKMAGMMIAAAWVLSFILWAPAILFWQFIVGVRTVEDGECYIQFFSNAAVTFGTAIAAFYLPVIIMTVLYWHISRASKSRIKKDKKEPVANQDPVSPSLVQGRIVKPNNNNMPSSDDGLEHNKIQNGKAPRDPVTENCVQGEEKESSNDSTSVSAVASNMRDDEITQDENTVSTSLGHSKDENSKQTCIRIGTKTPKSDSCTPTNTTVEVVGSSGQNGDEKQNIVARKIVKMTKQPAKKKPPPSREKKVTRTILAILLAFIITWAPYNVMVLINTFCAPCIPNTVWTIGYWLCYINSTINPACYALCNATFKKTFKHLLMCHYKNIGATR
Sequence of human Histamine 1 Receptor (H1), HRH1 (gene 3269) (P35367 whole entry, looked up): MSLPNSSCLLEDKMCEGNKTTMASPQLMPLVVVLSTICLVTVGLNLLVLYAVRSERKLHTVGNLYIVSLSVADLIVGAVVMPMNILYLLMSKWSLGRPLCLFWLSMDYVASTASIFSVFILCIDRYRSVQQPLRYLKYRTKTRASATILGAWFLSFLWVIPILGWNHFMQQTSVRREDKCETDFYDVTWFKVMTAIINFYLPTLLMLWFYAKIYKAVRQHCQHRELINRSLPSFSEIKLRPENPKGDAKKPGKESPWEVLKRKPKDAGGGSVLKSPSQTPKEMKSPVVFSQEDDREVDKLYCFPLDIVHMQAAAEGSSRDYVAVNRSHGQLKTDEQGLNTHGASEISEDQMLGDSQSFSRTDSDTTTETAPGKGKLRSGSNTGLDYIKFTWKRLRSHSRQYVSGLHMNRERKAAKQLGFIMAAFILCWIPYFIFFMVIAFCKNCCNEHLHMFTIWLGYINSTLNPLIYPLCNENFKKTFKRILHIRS
Sequence of human Neurokinin, NK2 Receptor, TACR2 (gene 6865) (P21452 whole entry, looked up): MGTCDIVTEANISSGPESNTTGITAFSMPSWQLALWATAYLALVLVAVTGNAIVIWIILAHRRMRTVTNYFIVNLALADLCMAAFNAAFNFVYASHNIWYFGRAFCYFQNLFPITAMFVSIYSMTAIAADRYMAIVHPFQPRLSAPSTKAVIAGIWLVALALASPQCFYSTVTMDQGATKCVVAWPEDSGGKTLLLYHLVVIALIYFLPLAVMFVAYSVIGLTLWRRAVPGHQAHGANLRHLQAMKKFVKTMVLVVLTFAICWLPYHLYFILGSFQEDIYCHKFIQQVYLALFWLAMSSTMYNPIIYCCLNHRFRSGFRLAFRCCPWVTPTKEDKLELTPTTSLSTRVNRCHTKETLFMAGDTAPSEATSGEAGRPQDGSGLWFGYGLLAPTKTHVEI
Sequence of Muscarinic acetylcholine receptor M3 (Homo sapiens) (P20309 whole entry, looked up): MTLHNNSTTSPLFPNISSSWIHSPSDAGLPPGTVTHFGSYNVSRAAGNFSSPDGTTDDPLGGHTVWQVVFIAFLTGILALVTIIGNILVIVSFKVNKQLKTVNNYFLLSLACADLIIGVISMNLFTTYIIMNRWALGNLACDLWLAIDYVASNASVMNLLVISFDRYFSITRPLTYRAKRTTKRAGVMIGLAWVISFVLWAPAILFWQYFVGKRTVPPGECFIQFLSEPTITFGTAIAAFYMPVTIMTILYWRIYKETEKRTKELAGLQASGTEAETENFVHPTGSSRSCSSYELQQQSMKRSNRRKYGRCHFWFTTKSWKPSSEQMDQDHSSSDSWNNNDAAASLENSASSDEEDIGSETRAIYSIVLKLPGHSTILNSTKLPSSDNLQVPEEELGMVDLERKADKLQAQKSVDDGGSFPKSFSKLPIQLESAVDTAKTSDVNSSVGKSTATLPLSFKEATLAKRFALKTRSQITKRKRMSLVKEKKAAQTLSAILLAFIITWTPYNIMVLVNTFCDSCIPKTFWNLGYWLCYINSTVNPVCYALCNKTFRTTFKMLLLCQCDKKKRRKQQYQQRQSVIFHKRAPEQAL
Sequence of human Dopamine Receptor D2 (DRD2), DRD2 (gene 1813) (P14416 whole entry, looked up): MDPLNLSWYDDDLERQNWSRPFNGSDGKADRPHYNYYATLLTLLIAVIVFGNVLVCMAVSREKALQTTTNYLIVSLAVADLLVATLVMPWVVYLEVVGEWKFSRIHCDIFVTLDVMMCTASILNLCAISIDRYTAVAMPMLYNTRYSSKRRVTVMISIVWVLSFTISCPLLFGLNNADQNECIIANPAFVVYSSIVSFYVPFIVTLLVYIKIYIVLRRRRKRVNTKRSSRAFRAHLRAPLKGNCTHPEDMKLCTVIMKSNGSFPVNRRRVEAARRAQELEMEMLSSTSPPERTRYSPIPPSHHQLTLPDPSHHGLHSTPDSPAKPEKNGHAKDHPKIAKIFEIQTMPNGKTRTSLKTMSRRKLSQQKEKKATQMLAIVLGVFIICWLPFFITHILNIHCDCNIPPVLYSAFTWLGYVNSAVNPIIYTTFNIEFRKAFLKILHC
Sequence of Neuropeptide Y receptor type 2 (Homo sapiens) (P49146 whole entry, looked up): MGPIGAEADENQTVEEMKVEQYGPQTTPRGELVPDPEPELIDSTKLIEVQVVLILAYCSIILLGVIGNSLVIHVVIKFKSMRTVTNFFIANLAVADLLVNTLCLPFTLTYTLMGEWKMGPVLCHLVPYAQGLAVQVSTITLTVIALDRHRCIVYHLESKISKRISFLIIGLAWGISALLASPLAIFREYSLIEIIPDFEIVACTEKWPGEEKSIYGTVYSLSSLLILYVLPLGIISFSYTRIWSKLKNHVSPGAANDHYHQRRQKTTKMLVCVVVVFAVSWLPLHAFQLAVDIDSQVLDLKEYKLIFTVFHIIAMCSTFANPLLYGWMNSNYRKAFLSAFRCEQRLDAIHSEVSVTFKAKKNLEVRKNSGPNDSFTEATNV
Sequence of Muscarinic acetylcholine receptor M1 (Homo sapiens) (P11229 whole entry, looked up): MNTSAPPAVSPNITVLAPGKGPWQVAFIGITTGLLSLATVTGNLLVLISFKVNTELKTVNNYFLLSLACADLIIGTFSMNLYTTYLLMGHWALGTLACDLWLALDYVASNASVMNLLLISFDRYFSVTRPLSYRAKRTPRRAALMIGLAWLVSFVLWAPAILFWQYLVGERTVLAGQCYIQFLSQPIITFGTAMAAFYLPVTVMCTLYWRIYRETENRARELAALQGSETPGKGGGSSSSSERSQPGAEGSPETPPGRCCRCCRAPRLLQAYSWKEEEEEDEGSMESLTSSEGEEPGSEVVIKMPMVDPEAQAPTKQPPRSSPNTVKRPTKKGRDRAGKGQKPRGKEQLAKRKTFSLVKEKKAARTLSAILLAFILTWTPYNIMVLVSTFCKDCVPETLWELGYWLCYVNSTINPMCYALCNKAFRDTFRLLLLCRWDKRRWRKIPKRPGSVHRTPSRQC
Sequence of human Thromboxane A2 Receptor (TXA2), TBXA2R (gene 6915) (P21731 whole entry, looked up): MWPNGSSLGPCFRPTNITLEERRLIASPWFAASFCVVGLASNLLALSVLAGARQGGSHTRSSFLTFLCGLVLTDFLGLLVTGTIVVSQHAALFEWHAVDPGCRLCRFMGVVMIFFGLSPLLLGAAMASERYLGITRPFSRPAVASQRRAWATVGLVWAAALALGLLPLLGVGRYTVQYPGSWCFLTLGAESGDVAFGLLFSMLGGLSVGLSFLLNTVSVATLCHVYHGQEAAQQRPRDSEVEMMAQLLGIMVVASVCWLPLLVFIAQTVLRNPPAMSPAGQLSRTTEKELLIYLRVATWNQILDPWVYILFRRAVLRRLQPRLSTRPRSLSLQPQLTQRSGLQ

CSc1ccc(Oc2ccc(S(N)(=O)=O)cc2CN(C)C)cc1C
inactive: [5]
active: [1] 25 µM | [2] 15 µM | [3] 19.6 µM | [4] 5.11 µM | [6] 6.33 µM | [7] 15 µM

NC(=Nc1ccccc1)Nc1ccccc1
active: [8] 19.8 µM

CCCCCCCCCCCCCCOS(=O)(=O)O
active: [1] 13.3 µM | [2] 15.1 µM | [3] 28.1 µM | [4] 5.18 µM | [9] 25 µM | [10] 25 µM | [11] 16.5 µM | [6] 46.3 µM | [7] 8.07 µM | [12] 10.3 µM | [13] 7.59 µM | [14] 16.3 µM

CCc1nc(N)nc(N)c1-c1ccc(Cl)cc1
active: [1] 5.9 µM | [4] 4.73 µM | [8] 13.9 µM
inactive: [10]

Cn1cnc2c1c(=O)[nH]c(=O)n2C
inactive: [4] | [7]

O=C1CCCCC1
inactive: [15]
